Test [1] can be described thus: CEETOX_H295R_11DCORT: CeeTox H295R High-throughput Steroidogenesis Assay for 11-Deoxycortisol (11DCORT) (AID 2283432). Particulars: actives raise or lower the signal. In short, it runs like this: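 Human adrenal H295R cells were prestimulated with 10 uM forskolin for 48 h, then exposed to test chemical (0.1% DMSO final) for 48 h. Medium 11-deoxycortisol was quantified by MTBE extraction and HPLC-MS/MS; bidirectional fitting relative to DMSO.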

Test [2] is described as follows: CEETOX_H295R_OHPROG: CeeTox H295R High-throughput Steroidogenesis Assay for OH-Progesterone (OHPROG) (AID 2283435). The settings on record: actives raise or lower the signal. A digest of the protocol: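 H295R human adrenal cells were prestimulated 48 h with 10 uM forskolin, then exposed 48 h to test chemical (0.1% DMSO final). 17alpha-hydroxyprogesterone in medium was measured by HPLC-MS/MS after MTBE extraction; bidirectional fitting vs DMSO.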

A short description of test [3]: CEETOX_H295R_CORTIC: CeeTox H295R High-throughput Steroidogenesis Assay for Corticosterone (CORTIC) (AID 2283437).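 Note: corticosterone secreted into medium quantified by mass spectrometry.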 Particulars: actives raise or lower the signal. In short, it runs like this:
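H295R cells were prestimulated 48 h with 10 uM forskolin, then exposed 48 h to test chemical in 0.1% DMSO. Medium corticosterone was MTBE-extracted and quantified by HPLC-MS/MS; bidirectional fit versus DMSO baseline.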

Test [4] addresses Peroxisome proliferator-activated receptor gamma (Homo sapiens) (UniProt P37231). The test can be described thus: OT_PPARg_PPARgSRC1_0480: Odyssey Thera (OT) 8-hour Protein-Complementation Assay for Peroxisome Proliferator-activated Receptor Gamma / SRC-1 Co-activator (AID 2283387; active = hit-call score of the fitted dose curve at least 0.9, where 1 is the maximum;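 note: nuclear to cytoplasmic split Venus YFP fluorescence ratio reporting PPARg SRC-1 interaction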). A digest of the protocol: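 Protein-fragment complementation of split Venus YFP reports PPARg/SRC-1 interaction in HEK293T (transfected 48 h before treatment), exposed 8 h. Readout: N/C fluorescence ratio at 488 nm from imaging, Draq5 for segmentation, positive fit relative to DMSO.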

Test [5] shares this target. The test can be described thus: OT_PPARg_PPARgSRC1_1440: Odyssey Thera (OT) 24-hour Protein-Complementation Assay for Peroxisome Proliferator-activated Receptor Gamma/ SRC-1 Co-activator (AID 2283388; active = hit-call score of the fitted dose curve at least 0.9, where 1 is the maximum;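 note: nuclear to cytoplasmic ratio of reconstituted Venus YFP fluorescence in fixed imaged cells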). A digest of the protocol:
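Protein-fragment complementation between PPARg and coactivator SRC-1 was measured by fluorescence imaging in transiently transfected HEK293T cells after 24 h treatment. Signal was quantified as N/C ratio in the 488 nm channel, with DMSO as negative control.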

The nature of test [6]: CEETOX_H295R_ANDR: CeeTox H295R High-throughput Steroidogenesis Assay for Androstenedione (ANDR) (AID 2283436). The settings on record: actives raise or lower the signal. In short, it runs like this: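 H295R human adrenal cells (passages ≤10) were exposed to test chemicals for 48 h; androstenedione in medium was MTBE-extracted and quantified by HPLC-MS/MS against a 7-point standard curve. Bidirectional fitting used DMSO as baseline.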

Inconclusive results are not listed. Active and inactive are the calls of the source. Rule for the calls, unless noted: active = hit-call score of the fitted dose curve at least 0.9, where 1 is the maximum; inactive = score below 0.9.

Peroxisome proliferator-activated receptor gamma (Homo sapiens), sequence (P37231 whole entry, looked up, the tested form may be a part): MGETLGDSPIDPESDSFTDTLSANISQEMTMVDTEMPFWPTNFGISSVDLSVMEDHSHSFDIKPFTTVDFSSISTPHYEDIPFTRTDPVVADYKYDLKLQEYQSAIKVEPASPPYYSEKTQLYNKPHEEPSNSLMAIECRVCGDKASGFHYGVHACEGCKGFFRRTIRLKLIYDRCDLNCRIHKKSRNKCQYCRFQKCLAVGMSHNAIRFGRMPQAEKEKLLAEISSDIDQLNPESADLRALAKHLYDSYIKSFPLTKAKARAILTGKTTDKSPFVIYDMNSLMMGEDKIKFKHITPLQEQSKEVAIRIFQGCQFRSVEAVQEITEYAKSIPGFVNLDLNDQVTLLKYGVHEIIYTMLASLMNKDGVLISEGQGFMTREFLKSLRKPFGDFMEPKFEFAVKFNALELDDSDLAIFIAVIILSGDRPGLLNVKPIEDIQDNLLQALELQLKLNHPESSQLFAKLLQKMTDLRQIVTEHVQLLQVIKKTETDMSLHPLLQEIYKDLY

Consider `Nc1ccc(F)c([N+](=O)[O-])c1`, for which the outcome in test [1] and in test [3] was inactive. In test [2], the half-maximal activity concentration (AC50) – broadly, the midpoint of the concentration-response curve, whichever way the signal moves – was 37.7 µM (active).
Regarding `O=C(O)Cc1cccc2ccccc12`, the call in test [4] and in test [5] was inactive.
With `Nc1cc([N+](=O)[O-])ccc1Cl`, the compound was called inactive in test [1], in test [6] and in test [3]. Moreover, the AC50 in test [2] is 39.3 µM (active).

The record behind these values is PubChem BioAssay (EPA / NIEHS).
